Laboratory results as given in PubChem BioAssay (NCATS).
Inconclusive results are not listed. Calls of active or inactive are those of the source. Calls come from the whole dose curve.

Key:
[1] = qHTS drug screen for cell cycle checkpoint inhibitors in PARPi-resistant BRCA-mutant ovarian cancer cell lines. (AID 1963452); details: PEO1/OlaR viability, CellTiter-Glo luminescence, 96 h, stronger effect = lower value
Method in brief: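 PEO1, PEO4 and PEO1/OlaR ovarian cancer cells, 600 per well, exposed 96 h at 37C to a dilution series. Viability read by CellTiter-Glo luminescence, normalized to DMSO and empty wells; activity summarized as Z-AUC.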

[2] = qHTS for identification of novel therapeutic agents for treatment of microphthalmiaassociated transcription factor (MiT) renal cell carcinoma (RCC) (AID 1963991); details: CellTiter-Glo, 48 h, stronger effect = lower value
Method in brief: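 Three TFE3-fusion RCC cell lines (UOK109, UOK124, UOK145), 500 cells/well, were exposed to the 1912-compound MIPE 4.0 library for 48 hours at 37 C. Viability was read by CellTiter-Glo luminescence, normalised to DMSO (100%) and empty wells (0%), with 11-concentration curve fits.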

[3] = measured here: PEO1 parental Z-AUC
[4] = TFE3-RCC UOK109 viability, measured here: UOK109 Z-AUC
[5] = TFE3-RCC viability, measured here: UOK124 Z-AUC
[6] = TFE3-RCC viability, measured here: UOK145 Z-AUC

CNCc1ccc(-c2[nH]c3cc(F)cc4c3c2CCNC4=O)cc1
Z-AUC [1]: 0.567 (inactive) | Z-AUC [1, 3]: 0.569 | Z-AUC ([1]; measured here: PEO4 Z-AUC): 0.848

CCN(CC)CCCC(C)Nc1nc(C)cc(Nc2ccc3nc(C)cc(N)c3c2)n1 (centres undefined)
Z-AUC [1]: 0.723 (inactive) | Z-AUC [1, 3]: 0.692 | Z-AUC ([1]; measured here: PEO4 Z-AUC): 0.29 | z-score [2, 4]: 0.273 | z-score [2, 5]: 0.864 | z-score [2, 6]: 0.237

CCCS(=O)(=O)Nc1ccc(F)c(C(=O)c2c[nH]c3ncc(-c4ccc(Cl)cc4)cc23)c1F
Z-AUC [1]: 0.0673 (inactive) | Z-AUC [1, 3]: -0.745 | Z-AUC ([1]; measured here: PEO4 Z-AUC): -0.427

CC[C@@H](C)[C@H](NC(=O)[C@H](CC1CCCCC1)NC(=O)c1ccno1)C(=O)N1CCC2(CCc3ccccc32)CC1
Z-AUC [1]: -0.29 (inactive) | Z-AUC [1, 3]: -0.177 | Z-AUC ([1]; measured here: PEO4 Z-AUC): -0.471 | z-score [2, 4]: 0.139 | z-score [2, 5]: 0.261 | z-score [2, 6]: -0.242

O=C(O)[C@@H](c1ccc(OCc2ccc3ccccc3n2)cc1)C1CCCC1
Z-AUC [1]: 1.02 (inactive) | Z-AUC [1, 3]: 0.403 | Z-AUC ([1]; measured here: PEO4 Z-AUC): 0.552 | z-score [2, 4]: 0.431 | z-score [2, 5]: 0.636 | z-score [2, 6]: 0.202

Nc1cccc(S(=O)(=O)N2CCCN(S(=O)(=O)c3ccc4c(c3)OCCO4)CC2)c1
Z-AUC [1]: 1.03 (inactive) | Z-AUC [1, 3]: 0.843 | Z-AUC ([1]; measured here: PEO4 Z-AUC): 0.787 | z-score [2, 4]: 0.453 | z-score [2, 5]: 0.564 | z-score [2, 6]: 0.252

O=C(c1cc(Cc2n[nH]c(=O)c3ccccc23)ccc1F)N1CCN(C(=O)C2CC2)CC1
Z-AUC [1]: 0.491 (inactive) | Z-AUC [1, 3]: -0.378 | Z-AUC ([1]; measured here: PEO4 Z-AUC): 0.0684

CCn1c(-c2nonc2N)nc2cnc(Oc3cccc(NC(=O)c4ccc(OCCN5CCOCC5)cc4)c3)cc21
Z-AUC [1]: 0.926 (inactive) | Z-AUC [1, 3]: 0.828 | Z-AUC ([1]; measured here: PEO4 Z-AUC): 0.912

CC(C)OC(=O)C1=CN(C(=O)c2ccc(F)c(F)c2)CC(C)(C)c2c1[nH]c1ccccc21
Z-AUC [1]: -0.655 (inactive) | Z-AUC [1, 3]: 1.12 | Z-AUC ([1]; measured here: PEO4 Z-AUC): 0.385 | z-score [2, 4]: 0.178 | z-score [2, 5]: 0.0335 | z-score [2, 6]: -0.0962

Fc1ccc(Cl)cc1-c1nc(Nc2ccncc2)c2nccnc2n1
Z-AUC [1]: 0.985 (inactive) | Z-AUC [1, 3]: 1.18 | Z-AUC ([1]; measured here: PEO4 Z-AUC): 1.09

Cc1cc(SCc2sc(-c3ccc(C(F)(F)F)cc3)nc2C)ccc1OCC(=O)O
Z-AUC [1]: 1.25 (inactive) | Z-AUC [1, 3]: 0.45 | Z-AUC ([1]; measured here: PEO4 Z-AUC): 0.535 | z-score [2, 4]: 0.936 | z-score [2, 5]: 0.482 | z-score [2, 6]: 0.629

CC1(C)Cc2c(-c3ccccc3)c(-c3ccc(Cl)cc3)c(CC(=O)O)n2C1
Z-AUC [1]: 0.0211 (inactive) | Z-AUC [1, 3]: 0.818 | Z-AUC ([1]; measured here: PEO4 Z-AUC): 0.66

CN[C@@H](C)C(=O)N[C@H]1CCCC[C@H]2CC[C@@H](C(=O)N[C@@H](c3ccccc3)c3cn(CCCCc4ccc(CCCCn5cc([C@@H](NC(=O)[C@@H]6CC[C@@H]7CCCC[C@H](NC(=O)[C@H](C)NC)C(=O)N76)c6ccccc6)nn5)cc4)nn3)N2C1=O
Z-AUC [1]: 1.6 (inactive) | Z-AUC [1, 3]: 0.404 | Z-AUC ([1]; measured here: PEO4 Z-AUC): 0.201

Cc1cc([C@@H](C)Nc2ccccc2C(=O)O)c2nc(N3CCOCC3)cc(=O)n2c1
Z-AUC [1]: 0.266 (inactive) | Z-AUC [1, 3]: 0.877 | Z-AUC ([1]; measured here: PEO4 Z-AUC): 0.854

CC(C)(C)OC(=O)CN(Cc1ccc(Cl)cc1)Cc1ccc([N+](=O)[O-])s1
Z-AUC [1]: 0.709 (inactive) | Z-AUC [1, 3]: 0.527 | Z-AUC ([1]; measured here: PEO4 Z-AUC): 0.345 | z-score [2, 4]: 0.406 | z-score [2, 5]: 0.354 | z-score [2, 6]: 0.158

O=c1[nH]c(-c2ccc(C(F)(F)F)cc2)nc2c1CSCC2
Z-AUC [1]: 0.604 (inactive) | Z-AUC [1, 3]: 0.431 | Z-AUC ([1]; measured here: PEO4 Z-AUC): 0.432
